These results are taken from the supplement of paper PMC10503962.

The structures appear in SMILES notation.

In the experiment the test system is Trichuris muris adult worms. Nature of the experiment: mean motility score (Paragon pixel variance) of adult worms (arbitrary units); higher = more motile worms, i.e. less anthelmintic effect; extreme values may be limits of the assay. As to conditions: 100 µM; 24 h. An outline of the steps:
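Single adult Trichuris muris worms, collected from infected NOD SCID mice, were placed in 96-well plates with 100 μL RPMI-1640 plus antibiotics and drug at 100 μM (1% v/v DMSO), then kept at 37°C and 5% CO2 for 24 h. Plates were filmed on an automated phenotyping platform (200 frames, 100 ms apart). Motility score came from Paragon pixel-variance analysis, averaged across replicate wells. Each drug had three worms in three wells, run on three separate occasions, with vehicle and positive controls.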
Molecule `C=C(CC)C(=O)c1ccc(OCC(=O)O)c(Cl)c1Cl` [ethacrynic acid] showed a mean motility score of 215.
For `CCCc1cc(C(N)=S)ccn1` [protionamide], the mean motility score was found to be 2460.
The value for `Cc1cc2c(s1)Nc1ccccc1N=C2N1CCN(C)CC1` [olanzapine] was 454; that for `CN1CCC(=C2c3ccccc3CC(=O)c3sccc32)CC1` [ketotifen] was 2220; that for `COc1ccccc1OCCNCC(O)COc1cccc2[nH]c3ccccc3c12` (centres undefined) [carvedilol] was 35.7.
The figure for `COCCCC/C(=N\OCCN)c1ccc(C(F)(F)F)cc1` [fluvoxamine] is 2670; for `COc1cc2ncnc(Nc3ccc(F)c(Cl)c3)c2cc1OCCCN1CCOCC1` [gefitinib] it is 1080.
The value for `NCCc1ccc(O)c(O)c1` [dopamine] was 3440; that for `NC[C@H](O)c1ccc(O)c(O)c1` [noradrenaline] was 3120.
Regarding `Cc1cc(CC(=O)[O-])n(C)c1C(=O)c1ccc(Cl)cc1.[Na+]` [zomepirac sodium], the mean motility score amounted to 2840.
In turn, `N=C(N)NCCN1CCCCCCC1.N=C(N)NCCN1CCCCCCC1.O=S(=O)(O)O` [guanethidine sulfate] displayed a mean motility score of 2380.
The value for `Cn1cnc2c(F)c(Nc3ccc(Br)cc3Cl)c(C(=O)NOCCO)cc21` [selumetinib] was 3500.
Regarding `C[C@]12C=CC(=O)C=C1CC[C@@H]1[C@@H]2[C@@H](O)C[C@@]2(C)[C@H]1CC[C@]2(O)C(=O)CO` [prednisolone], the mean motility score was 659.
The figure for `CCCCC1=NC2(CCCC2)C(=O)N1Cc1ccc(-c2ccccc2-c2nn[nH]n2)cc1` [irbesartan] is 2360.
